Assay results published in PubChem BioAssay (NCI).
About 83,000 compounds went through this panel and 20% of them were active in at least one assay; those are over-represented in the sample as a whole.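 Plates (96-well) were seeded with cells, treated with compound at one concentration, and incubated for 48 hours before percent growth was determined.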 Active and inactive are the calls of the source. The calls were made as follows: active = growth percent below 10; inactive = the rest.

Legend:
Test in all cases: NCI-60 one-dose screen, 48 h (100 = growth as untreated, 0 = no growth, -100 = all killed)
HCT-15 colon = settings: 10 µM unless noted
HT29 colon = settings: 10 µM unless noted
U251 CNS = settings: 10 µM unless noted
PC-3 prostate = settings: 10 µM unless noted
SK-MEL-5 melanoma = settings: 10 µM unless noted
UACC-62 melanoma = settings: 10 µM unless noted
SK-MEL-28 melanoma = settings: 10 µM unless noted
SK-MEL-2 melanoma = settings: 10 µM unless noted
EKVX NSCLC = settings: 10 µM unless noted
SN12C renal = settings: 10 µM unless noted
UO-31 renal = settings: 10 µM unless noted
TK-10 renal = settings: 10 µM unless noted
ACHN renal = settings: 10 µM unless noted
CAKI-1 renal = settings: 10 µM unless noted
A498 renal = settings: 10 µM unless noted
MOLT-4 leukemia = settings: 10 µM unless noted
SNB-75 CNS = settings: 10 µM
SNB-19 CNS = settings: 10 µM unless noted
LOX IMVI melanoma = settings: 10 µM unless noted
CCRF-CEM leukemia = settings: 10 µM unless noted

Measured: growth

Cc1ccc(-c2cc3nc(C(Cl)Cl)nc(-c4cccnc4)n3n2)cc1
inactive: SK-MEL-5 melanoma 44.8% | UACC-62 melanoma 33.3% | SK-MEL-28 melanoma 53.2% | SK-MEL-2 melanoma 77.8% | SN12C renal 55.1% | UO-31 renal 35.9% | A498 renal 37.3% | MOLT-4 leukemia 27.8%
active: HCT-15 colon -23.4% | HT29 colon -27% | U251 CNS -15.3% | PC-3 prostate -4% | EKVX NSCLC -2.59% | TK-10 renal 6.78% | ACHN renal 1.65% | CAKI-1 renal 2.71%

O=[N+]([O-])c1cc(S(=O)(=O)Oc2ccccc2)ccc1Cl
inactive: HCT-15 colon 40.5% | SNB-75 CNS 52.2% | SNB-19 CNS 30.6% | PC-3 prostate 25.5% | UACC-62 melanoma 65.8% | SK-MEL-2 melanoma 87.5% | EKVX NSCLC 65% | SN12C renal 29.6% | TK-10 renal 52.3% | ACHN renal 37.6% | A498 renal 96.7% | MOLT-4 leukemia 19.4%
active: U251 CNS 0.0855% | SK-MEL-5 melanoma 6.43% | LOX IMVI melanoma -80.1% | SK-MEL-28 melanoma -18% | UO-31 renal -87.7% | CAKI-1 renal -89.4% | CCRF-CEM leukemia -22.1%

C=C(C)[C@@H]1C[C@@H]2Cc3cc(Cl)ccc3N1O2
inactive: HCT-15 colon 97.9% | SNB-75 CNS 99.2% | SNB-19 CNS 105% | U251 CNS 94.5% | PC-3 prostate 96.5% | SK-MEL-5 melanoma 95.8% | UACC-62 melanoma 94.9% | LOX IMVI melanoma 99.3% | SK-MEL-28 melanoma 108% | SK-MEL-2 melanoma 130% | EKVX NSCLC 84.7% | SN12C renal 102% | UO-31 renal 100% | TK-10 renal 129% | ACHN renal 99% | CAKI-1 renal 95.9% | A498 renal 96.3%
active: CCRF-CEM leukemia -70.8%

Cc1nn(-c2ccc([N+](=O)[O-])cc2)c2ncnc(NCCc3ccccc3)c12
inactive: HCT-15 colon 95.4% | SNB-75 CNS 87.9% | SNB-19 CNS 97.2% | U251 CNS 102% | PC-3 prostate 88.7% | SK-MEL-5 melanoma 104% | UACC-62 melanoma 90.5% | LOX IMVI melanoma 103% | SK-MEL-28 melanoma 106% | SK-MEL-2 melanoma 110% | EKVX NSCLC 52.6% | SN12C renal 102% | UO-31 renal 79.7% | TK-10 renal 108% | ACHN renal 99.8% | CAKI-1 renal 87.2% | A498 renal 81.7% | CCRF-CEM leukemia 100% | MOLT-4 leukemia 64.7%

O=C(Nc1cccc(-n2cc(-c3ccncc3)c(-c3ccc(Cl)c(O)c3)n2)c1)Nc1cc(C(F)(F)F)cc(C(F)(F)F)c1
active: HCT-15 colon -7.23% | HT29 colon -56% | U251 CNS -83.8% | PC-3 prostate -32.4% | SK-MEL-5 melanoma -94.7% | UACC-62 melanoma -65.6% | LOX IMVI melanoma -94.1% | SK-MEL-2 melanoma -73.7% | SN12C renal -36.1% | UO-31 renal -34.4% | TK-10 renal -24.6% | ACHN renal 8.48% | CAKI-1 renal 8.94% | A498 renal -18.6% | CCRF-CEM leukemia -16% | MOLT-4 leukemia -18.5%

O=c1cc(Cc2ccc([N+](=O)[O-])cc2)[nH]c(=O)[nH]1
inactive: HCT-15 colon 96.6% | SNB-75 CNS 94.4% | SNB-19 CNS 97% | U251 CNS 103% | PC-3 prostate 92.6% | SK-MEL-5 melanoma 109% | UACC-62 melanoma 99.9% | LOX IMVI melanoma 103% | SK-MEL-28 melanoma 114% | SK-MEL-2 melanoma 94.6% | EKVX NSCLC 115% | SN12C renal 98.4% | UO-31 renal 67% | TK-10 renal 97.9% | ACHN renal 98.1% | CAKI-1 renal 110% | A498 renal 110% | CCRF-CEM leukemia 91.1% | MOLT-4 leukemia 94.9%

O=C(CCl)N(C1CCCCC1)C1CCCCC1
active: LOX IMVI melanoma -3.14%
inactive: HCT-15 colon 98.4% | SNB-75 CNS 95.7% | SNB-19 CNS 109% | U251 CNS 104% | PC-3 prostate 93.7% | SK-MEL-5 melanoma 93.3% | UACC-62 melanoma 102% | SK-MEL-28 melanoma 104% | SK-MEL-2 melanoma 108% | EKVX NSCLC 104% | SN12C renal 107% | UO-31 renal 98.3% | TK-10 renal 104% | ACHN renal 109% | CAKI-1 renal 98.7% | A498 renal 91.7% | CCRF-CEM leukemia 42.6% | MOLT-4 leukemia 110%

CCCCCCCCCCCC(=O)NCCC[N+](C)(C)CC(=O)[O-]
inactive: HCT-15 colon 100% | SNB-75 CNS 93.4% | SNB-19 CNS 88.3% | U251 CNS 72.2% | PC-3 prostate 31.8% | SK-MEL-5 melanoma 95.6% | UACC-62 melanoma 78% | LOX IMVI melanoma 79.8% | SK-MEL-28 melanoma 99% | SK-MEL-2 melanoma 96.3% | EKVX NSCLC 103% | SN12C renal 103% | UO-31 renal 97.6% | TK-10 renal 76.6% | ACHN renal 109% | CAKI-1 renal 95.8% | A498 renal 91% | CCRF-CEM leukemia 89.5% | MOLT-4 leukemia 78.6%

CCN(CC)c1ccc(CNc2ccnc3ccccc23)cc1
inactive: HCT-15 colon 58.6% | HT29 colon 24.8% | U251 CNS 52.4% | PC-3 prostate 42.4% | UACC-62 melanoma 76.4% | SK-MEL-28 melanoma 80.4% | SK-MEL-2 melanoma 79.3% | EKVX NSCLC 45.3% | SN12C renal 64% | UO-31 renal 31.6% | TK-10 renal 60% | ACHN renal 75.8% | CAKI-1 renal 61.9% | A498 renal 48.2% | CCRF-CEM leukemia 53.3% | MOLT-4 leukemia 51.7%
active: SK-MEL-5 melanoma 8.05%
